# In the supplement of paper PMC9334596:
# Where “and” joins values, the source holds several entries; their conditions need not be identical. Equal entries are not always repeated. Over roughly 5,300 compounds, “PER2::LUC luminescence relative to vehicle control” has its median near 0.96; the highest 2% begin near 1.3. Shown is part of a subset that was picked to be rich in the highest values.
# Tested on: mPer2Luc MEF
# Test: PER2::LUC luminescence relative to vehicle control (fold of vehicle); higher = higher PER2::LUC reporter signal
# Details: 10 µM
# How it was run: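 Mouse embryonic fibroblasts carrying the mPer2Luc reporter were seeded at ~3000 cells per well in 384-well plates, 48 h before compounds from commercial libraries were added at 10 μM. Cells were grown in DMEM with 10% FBS at 37 °C and 5% CO2. Luminescence was read with the ONE-Glo luciferase assay system 24 h and 30 h after treatment, followed by an alamarBlue viability assay. The value is PER2::LUC luminescence as fold of vehicle control.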
Structure (SMILES),PER2::LUC luminescence (time after treatment 24 h),PER2::LUC luminescence (time after treatment 30 h)
N=C(NC(=O)c1nc(Cl)c(N)nc1N)Nc1ccccc1,1.32,1.39
CC(Cc1ccccc1)(NC(=O)CN)c1ccccc1 (racemic),0.964,1.04
NC(=O)C[n+]1cccc(C(=O)O)c1,1.18,1.08
CC(=O)O[C@H](CC(=O)O)C[N+](C)(C)C,1.03,0.967
NC[C@@H](O)c1ccc(O)c(O)c1,1.26,1.04
COc1ccc2c(c1)OCc1c-2oc2cc(OC)ccc12,1.52,1.8
COc1cc(O)c(C(=O)/C=C/c2ccc(O)c(OC)c2)c(OC)c1,0.871,0.855
COc1cc2c3cc1Oc1c(OC)c(OC)cc4c1[C@@H](Cc1ccc(OC(=O)c5ccc([N+](=O)[O-])cc5)c(c1)Oc1ccc(cc1)C[C@@H]3N(C)CC2)N(C)CC4,0.754,0.76
C[C@@H]1O[C@@H](O[C@H]2[C@H](Oc3cc(O)c4c(=O)c(O)c(-c5ccc(O)cc5)oc4c3)O[C@H](CO)[C@@H](O)[C@@H]2O)[C@H](O)[C@H](O)[C@H]1O,1.24,0.968
O=c1c(O)c(-c2ccc(O)c(O)c2)oc2cc(O)cc(O)c12,0.939 and 0.842,0.934 and 1
CC(CC(=O)O)C(N)C(=O)O (racemic),0.979,0.922
FC(F)(F)c1ccc(Nc2nc(-c3c(C(F)(F)F)nc4ccccn34)cs2)cc1,0.269,0.305
COc1cc(CC(=O)O)ccc1O,0.99,0.874
COc1c(O)cc(O)c2c(=O)cc(-c3ccccc3)oc12,1.03,1.02
CCC(C(=S)O[C@]12CCC[C@H](CC1)N2C)c1ccccc1 (stereo partly drawn),0.715,0.77
Clc1ccc(N/N=C(/c2ccccc2)c2ccccn2)nc1,0.832,0.785
COc1ccc(-c2cc(=O)c3c(OC)c(OC)c(OC)c(OC)c3o2)cc1OC,0.626,0.784
"NC1CCN(O)C1=O (single isomer, unassigned; (+))",0.99,0.883
CCCC[C@@H](C)/C=C(C)/C=C(\C)C(=O)NC1=C[C@@](O)(/C=C/C=C/C=C/C(=O)NC2=C(O)CCC2=O)[C@@H]2O[C@@H]2C1=O,0.951,0.934
C=CC1=C(C)C2=CC3=NC(=C(CC(=O)O)C4=NC(=C(C)C4=C(O)O)C=c4[nH]c(c(C)c4CC)=CC1=N2)C(CCC(=O)O)C3C (stereo not drawn),0.911,0.984
C#CCN(C)CCCOc1ccc(Cl)cc1Cl,1.23,1.37

Structure (SMILES),PER2::LUC luminescence (time after treatment 24 h),PER2::LUC luminescence (time after treatment 30 h)
CN1CC(=O)N=C1NC(=O)Nc1cccc(Cl)c1,0.949,1.1
OC[C@H]1O[C@@H](n2cnc3c(NC4CCCC4)ncnc32)[C@H](O)[C@@H]1O,0.965,0.991
COc1cccc(C(=O)NCCN2CCN(c3ccc(Cl)cc3)CC2)c1,0.833,0.96
O=C(Nc1nc2ccccc2n1CCN1CCOCC1)c1cccc([N+](=O)[O-])c1,1.36,1.18
CC(C)(C)[Si](C)(C)Oc1ccc2oc(=O)c3c(c2c1)CCCN3,1.14,1.15
COc1cccc(-c2ccc(NC(=O)C3=C(C(=O)O)CCC3)c(F)c2)c1,1.43,1.75
COc1ccc(/C=C/C(=O)Nc2ccccc2C(=O)O)cc1OC,0.844 and 0.327,–
COCc1c(C(C)C)nc(C(C)C)c(/C=C/[C@@H](O)C[C@@H](O)CC(=O)O)c1-c1ccc(F)cc1,0.305,0.274
CC(C(=O)O)c1ccc(CC2CCCC2=O)cc1 (stereo not drawn),0.779 and 1.02,1.36 and 1.08
CC(C)C[C@H](NC(=O)OCc1ccccc1)C(=O)N[C@@H](CC(C)C)C(=O)NCC(=O)CNC(=O)[C@H](CC(C)C)NC(=O)[C@H](CC(C)C)NC(=O)OCc1ccccc1,1.01,0.909
Cc1ccc2c(Nc3ccc(Cl)cc3)nccc2c1Nc1ncccc1-c1ncnc2nc[nH]c12,0.42,0.349
C[C@@H](Nc1cc(NS(=O)(=O)N2CCC2)nc(SCc2cccc(F)c2F)n1)[C@@H](O)CO,1.03,1
Oc1nc2cc(Cl)c(Cl)cc2nc1O,0.684,0.69
CCCCC(CC)COC(=O)C(C#N)=C(c1ccccc1)c1ccccc1 (stereo not drawn),1.01 and 1.15,1.08 and 1.14
O=c1c(O)c(-c2cc(O)c(O)c(O)c2)oc2cc(O)cc(O)c12,1.22,1.34
CCCCN(CCCC)S(=O)(=O)c1ccc(C(=O)O)cc1,0.899,1.04
CC(C)CCC[C@@H](C)[C@H]1CC[C@H]2[C@@H]3C=CC4=CC(=O)CC[C@]4(C)[C@H]3CC[C@]12C,0.981,0.927
O=C(CCCCCCCCCCCCC1CCCC1)Nc1ccc(S(=O)(=O)c2ccc(NC(=O)CCCCCCCCCCCCC3CCCC3)cc2)cc1,1.06,1.02
O=C(O)CCC(=O)Nc1ccc(S(=O)(=O)Nc2nccs2)cc1,0.666,0.939
CCCCOc1ccc(C(=O)Nc2ccc(F)cc2F)cc1,1.29,1.34
C[C@@H]1CCO[C@H]2Cn3cc(C(=O)NCc4ccc(F)cc4F)c(=O)c(O)c3C(=O)N12,1.35 and 1.15,1.4 and 1.2
